# Autofluor counter: counter-screen for toxin protease inhibitors: compound fluorescence. 3.1% of 360,000 active. fluorescence intensity (test concentration not listed). compound autofluorescence counterscreen, microsphere flow cytometry; hits give high values; in the data active = fluorescence intensity above about 16000; inconclusive = no clear call, values can overlap the other calls
# MazEF act: MazEF (E. coli) toxin RNase activation; P0AE70; FAM/BHQ RNA-DNA oligo cleavage fluorescence, 5 h; activation, % at 20 µM; 0.32% of 350,000 active; AID 504720; in the data active = activation above about 50%
# BoNT F protease: blocks Botulinum neurotoxin F light chain protease. Multiplex microsphere protease cleavage assay, flow cytometry. 0.22% of 360,000 active. inhibition, % at 10 µM. AID 588497; in the data active = inhibition above about 35%, passing the limit was not always enough; inconclusive = no clear call, values can overlap the other calls; note: plate controls were buffer without enzyme for full effect and enzyme alone for no effect
# PfHsp40 yeast: restores yeast growth despite PfHsp40 toxicity; S. cerevisiae expressing PfHsp40, growth rescue, ATP luminescence; growth rescue, % at 12.5 µM; 0.68% of 340,000 active; AID 504582; in the data active = growth rescue above about 28%, passing the limit was not always enough; inconclusive = no clear call, values can overlap the other calls;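 note: yeast W303a lacking pdr1 and pdr3 grown in galactose medium; growth measured after three days at 30 °C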
# Anthrax LF inh2: blocks Bacillus anthracis lethal factor protease. P15917. multiplex microsphere protease cleavage assay, LF. inhibition, % at 10 µM. 0.12% of 360,000 active. AID 588501; note: plate controls were buffer without enzyme for full effect and enzyme alone for no effect
# BoNT-A LC inh2: blocks Botulinum neurotoxin A light chain protease | multiplex microsphere protease substrate cleavage, flow cytometry | inhibition, % at 10 µM | 0.17% of 360,000 active | AID 588499; note: plate controls were buffer without enzyme for full effect and enzyme alone for no effect
# * marks the source's active call; other numbers are inactive results; ? = inconclusive; · = no result shown. A selection: hits, their analogues and other compounds. The true share with any hit is near 4.3%. Cut-off read from the data, not from the text of the source, unless noted: active = inhibition above about 30%; inconclusive = no clear call, values can overlap the other calls; inactive = below that.
SMILES,Autofluor counter,MazEF act,BoNT F protease,PfHsp40 yeast,Anthrax LF inh2,BoNT-A LC inh2
Cc1ccc(NC(=O)c2ccc(CNc3c(N4CCC(C)CC4)c(=O)c3=O)cc2)cc1,3368,13.4,1.4,1.4,13.4,-0.2
Cc1ccc(NC(CC(=O)c2ccccc2)C(=O)O)cc1Cl (stereo unspecified),4785,9.3,2.7,-0.4,0.3,0.8
COc1ccc(NC(=O)CNC(=O)Cn2cnc3sc4c(c3c2=O)CCCC4)cc1OC,6256,7.0,-3.0,0.2,-0.7,-1.8
Cc1cccnc1NC(=O)c1cccc(S(=O)(=O)N2CCCc3ccccc32)c1,3988,7.2,6.3,-4.4,-3.2,3.9
COCCN(C(=S)Nc1ccc(OC)c(Cl)c1)C1CCN(C(C)=O)CC1,2908,-1.3,-2.6,·,-4.8,-0.3
O=C(c1ccccc1F)c1cn(CC(=O)N2CCCCC2)c2ccccc12,24432*,-0.3,-14.9,-0.4,-1.7,-9.8
CCCSc1nc(C)cc(=O)[nH]1,2690,1.6,?,0.7,-8.9,-1.1
O=C(CSc1nnc(CNC(=O)c2ccco2)o1)Nc1ccc(F)cc1,5161,1.1,3.8,0.9,-2.4,0.3
CCCC(=O)Nc1nnc(S(=O)(=O)N(C)Cc2ccco2)s1,5383,-4.2,4.4,0.6,2.9,3.8
CC1CN(c2cc3nccnc3cc2F)CC(C)O1 (stereo unspecified),16271*,5.4,1.3,-0.5,0.6,?
Cc1ccc(OCC(=O)NNc2c3ccccc3nc3ccccc23)cc1,2128,0.6,-6.2,1.5,-3.2,-0.2
Cc1nc(N)sc1-c1nnc(SCC(=O)Nc2ccccc2C(F)(F)F)n1C,22790*,3.6,-3.9,1.0,-0.6,-2.0
CCc1ccccc1NC(=O)C(Cc1cccc(OC)c1OC)c1nn[nH]n1 (stereo unspecified),15651,-0.8,4.1,-0.6,-0.8,2.4
CCN(C(=O)c1cc2ccccc2oc1=O)c1ccccc1,?,0.2,-3.6,0.2,7.6,0.6
COc1ccc(C(C)=O)cc1CN1C(=O)NC2(CCCCC2)C1=O,2657,1.7,-6.1,-0.3,-1.1,-0.7
c1ccc(-n2nnnc2SCc2cn3cccnc3n2)cc1,23611*,-17.2,-0.1,-1.0,-3.9,-0.3
O=C(C[C@@H]1C/C=C/CC[C@@H](Cc2ccc(F)cc2)C(=O)O[C@H](c2ccccc2)CNC1=O)NCCO,4103,-1.0,0.0,0.5,-3.0,-0.3
Cc1ccc(S(=O)(=O)N2CCC3(CC2)OCCN3S(=O)(=O)c2cccs2)cc1,5236,0.7,6.1,9.1,-1.5,3.0
O=C(Nc1ccccc1)N1CCC(C(=O)N(Cc2ccco2)Cc2cccs2)CC1,20994*,-1.6,4.1,0.1,-2.8,?
CC(C)OC(=O)c1c(NC(=O)CCC(=O)O)sc2c1CCCCC2,2443,0.7,-1.1,0.8,-2.5,-0.3
COc1ccc(C/C(C)=N\NC(=O)c2cn(C)c3ccccc23)cc1OC,5695,-7.1,-5.4,0.2,-5.4,-0.1
C=CCn1c(SCc2ccccc2C#N)nnc1-c1ccccc1O,21434*,3.1,5.6,1.5,-0.3,2.5
Cc1cnc(NC(=O)C2CCCO2)s1 (stereo unspecified),16597*,0.1,-2.2,-1.6,-2.0,?
CCC(=NCc1ccc2c(c1)OCO2)c1c(O)n(C)c(=O)n(C)c1=O,3898,-14.0,3.1,0.3,-0.2,1.7
COc1ccccc1N1CCN(Cc2ccc(Br)o2)CC1,22305*,2.7,0.9,-0.4,-2.6,1.8
SMILES,Autofluor counter,MazEF act,BoNT F protease,PfHsp40 yeast,Anthrax LF inh2,BoNT-A LC inh2
CC(C)C(CCNC(=O)CC(Cc1ccccc1)c1ccco1)c1ccco1 (stereo unspecified),17138*,-2.2,-3.3,1.3,-2.4,-1.3
Cc1ccc(S(=O)(=O)N2CCCN(S(=O)(=O)c3ccc(C)c(C)c3)CC2)cc1C,16751*,-2.8,-3.3,1.6,-7.1,-1.9
Cn1ncc(N=Cc2ccc([N+](=O)[O-])cc2)c1C(=O)Nc1ccccc1,2112,16.0,-2.2,-1.3,-1.2,0.2
CC1CCCCC12NC(=O)N(CC(=O)NCc1ccco1)C2=O (stereo unspecified),3615,4.8,2.2,-1.3,-1.4,-0.1
CCN1C(=O)[C@H]2[C@@H](c3ccc(C)cc3)N3C(=O)N(c4ccccc4)C(=O)[C@@]3(CC)[C@H]2C1=O,3906,3.8,5.2,34.6*,4.6,-0.2
O=C(CCC1CCCCC1)Nc1ccccc1O,16345*,5.3,-0.4,0.3,-1.5,0.4
O=C(Nc1nnc(C2CCCO2)s1)c1ccc(Br)cc1 (stereo unspecified),23157*,0.1,0.1,-0.8,-4.0,0.0
COc1cc(C(=O)N(Cc2ccco2)Cc2cc3ccccc3[nH]c2=O)cc(OC)c1OC,23180*,-0.1,-3.6,0.5,-1.2,?
COCC(=O)Nc1sc2c(c1C(=O)OC)C(C(=O)OC)CC2 (stereo unspecified),20588*,2.8,-4.7,-0.6,-1.9,-0.6
O=C(O)c1cccnc1SCc1cccc(Cl)c1,4412,1.6,-1.0,-0.5,-5.7,-0.5
CS(=O)(=O)N(CC(=O)N1CCCC1)c1cc(Cl)c(Cl)cc1Cl,22315*,-0.5,2.3,0.4,-2.2,2.6
COc1cccc(NC(=O)CN2C(=O)COc3ccc(S(=O)(=O)N4CCCCCC4)cc32)c1,5051,-7.6,8.5,0.4,2.3,2.4
CCn1cc(C(=O)NCCN(C)CCc2ccccc2)c(=O)c2cc(S(=O)(=O)N(C)C)ccc21,22712*,-15.0,-2.8,0.6,-2.2,-1.1
Cc1cc(Br)ccc1N1C(=O)CC(=O)NC1=O,20409*,4.7,5.3,-0.1,-1.3,5.4
COc1ccccc1-c1nnc(SCc2nc3ccccc3[nH]2)n1C,11093,4.2,1.8,0.7,1.5,2.0
Cc1ccc2cc(CN(Cc3ccco3)C(=O)c3cccs3)c(=O)[nH]c2c1,3386,7.0,7.7,42.2*,1.5,-0.4
CC1Cc2ccccc2N1c1ncnc2c1nnn2Cc1ccccc1Cl (stereo unspecified),4737,-8.6,10.9,1.1,-2.8,-0.1
O=C(Nc1nccs1)c1cc2sccc2n1Cc1ccc(F)cc1,16836*,0.4,-2.6,0.1,0.9,?
O=C(NCC(c1ccco1)N1CCCC1)c1ccc(S(=O)(=O)Nc2ccc(F)cc2)cc1 (stereo unspecified),9656,-16.0,-3.0,-0.1,-2.7,0.2
Cc1cccc(NC(=O)CN(C)S(=O)(=O)c2ccc(Br)cc2)n1,17225*,-2.7,-3.8,-1.4,-4.0,?
Cc1cc2cc(CN(Cc3ccc4c(c3)OCO4)C(=O)c3cnccn3)c3nnnn3c2cc1C,3303,3.0,-18.4,1.5,-5.7,-1.8

# Screening data deposited in PubChem by several laboratories.
